# Measurements published in PubChem BioAssay (NCI).
# The panel holds about 79,000 compounds, 15% with a hit somewhere; the sample as a whole holds those more often. Unmarked numbers belong to inactive results. The source made the active and inactive calls. Rule as the data show it: active = growth inhibition above about 70%; inactive = the rest.
# How the values were obtained:
# [1] = NCI Yeast Anticancer Drug Screen. Data for the rad52 strain (AID 147);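 also: 0% = growth of vehicle-treated control cultures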; conditions: S. cerevisiae rad52 mutant growth inhibition, stronger effect = higher value
# Outline: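 Screen used a yeast mutant impaired in DNA repair. After compound exposure, growth was measured. Values reflect inhibition compared with vehicle-treated cells.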
# [2] = NCI Yeast Anticancer Drug Screen. Data for the wt1 strain (AID 149);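 also: 0% = growth of vehicle-treated wt1 cultures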; conditions: S. cerevisiae wt1 strain (SPY 50644) growth inhibition, stronger effect = higher value
# Outline: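 Compounds are added to wt1 yeast cultures. Growth is then measured. Inhibition is expressed relative to vehicle-treated controls.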
# [3] = NCI Yeast Anticancer Drug Screen. Data for the rad50EPP+ strain (AID 151);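 also: 0% = growth of vehicle-treated control cultures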; conditions: S. cerevisiae rad50 mutant strain, stronger effect = higher value
# Outline: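 Exposing the rad50EPP+ strain to each compound, growth was compared with vehicle-only cultures to give inhibition.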
# [4] = NCI Yeast Anticancer Drug Screen. Data for the mgt1 strain (AID 153); conditions: S. cerevisiae mgt1 mutant growth inhibition, stronger effect = higher value
# Outline: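 Genetically defined yeast (mgt1) treated with compound; inhibition of growth expressed against vehicle-treated controls.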
# [5] = NCI Yeast Anticancer Drug Screen. Data for the rad50 strain (AID 155);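 also: 0% = growth of vehicle-only cultures of the same strain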; conditions: S. cerevisiae rad50 strain growth inhibition, stronger effect = higher value
# Outline: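 Inhibition values express reduced yeast growth in compound-treated cultures relative to vehicle-treated controls.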
# [6] = NCI Yeast Anticancer Drug Screen. Data for the mec2-1 strain (AID 157); conditions: S. cerevisiae mec2-1 strain, stronger effect = higher value
# Outline: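 Readout is yeast growth inhibition, normalised to vehicle-treated controls, in the mec2-1 strain exposed to compound.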
# [7] = NCI Yeast Anticancer Drug Screen. Data for the rad14 strain (AID 159);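 also: 0% = growth of vehicle-treated control cultures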; conditions: S. cerevisiae rad14 strain growth inhibition, stronger effect = higher value
# Outline: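 A mutant yeast strain defective in DNA damage repair is treated with compound; inhibition of its growth is scored against untreated, vehicle-exposed cultures.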
# [8] = NCI Yeast Anticancer Drug Screen. Data for the sgs1 mgt1 strain (AID 161);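 also: 0% = growth of cultures given vehicle only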; conditions: S. cerevisiae sgs1 mgt1 strain, stronger effect = higher value
# Outline: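 Percent growth inhibition was derived by comparing compound-exposed mutant yeast with vehicle-exposed cultures. The strain carries alterations in DNA damage repair.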
# [9] = NCI Yeast Anticancer Drug Screen. Data for the CLN2oe strain (AID 163);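 also: 0% = growth of vehicle-only control cultures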; conditions: S. cerevisiae CLN2oe strain, stronger effect = higher value
# Outline: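 Values reflect how much compound exposure reduced yeast growth, referenced to vehicle-exposed cells. Assay organism is a strain with a defined genetic change affecting cell-cycle control.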
# [10] = NCI Yeast Anticancer Drug Screen. Data for the cln2 rad14 strain (AID 165);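 also: 0% = growth equal to vehicle treated cultures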; conditions: S. cerevisiae cln2 rad14 strain, stronger effect = higher value
# Outline: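 Relative to vehicle controls, growth inhibition of compound-treated cln2 rad14 yeast was recorded.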
# [11] = NCI Yeast Anticancer Drug Screen. Data for the bub3 strain (AID 167); conditions: S. cerevisiae bub3 mutant strain, stronger effect = higher value
# Outline: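 Steps: expose the mutant yeast strain to compound; grow alongside vehicle-treated cultures; measure growth; express inhibition against the vehicle cultures.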
# [12] = NCI Yeast Anticancer Drug Screen. Data for the wt2 strain (AID 169);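 also: 0% = growth of vehicle-treated yeast cultures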; conditions: S. cerevisiae wt2 strain growth inhibition, stronger effect = higher value
# Outline: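 Values express reduction in yeast growth under compound treatment, referenced to vehicle-treated cells.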
# [13] = NCI Yeast Anticancer Drug Screen. Data for the mlh1 strain (AID 171);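 also: 0% = growth of vehicle-treated control cultures of the same strain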; conditions: S. cerevisiae mlh1 strain growth inhibition, stronger effect = higher value
# Outline: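 Steps: expose the defined-mutant yeast strain to compound; expose a parallel culture to vehicle; measure growth; express compound effect as inhibition relative to the vehicle culture.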
# [14] = NCI Yeast Anticancer Drug Screen. Data for the sgs1 strain (AID 173);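 also: 0% = growth of vehicle-only control cultures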; conditions: S. cerevisiae sgs1 mutant, stronger effect = higher value
# Outline: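 Treat defined-mutant yeast with compound; measure growth; calculate inhibition relative to vehicle-treated cells.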
# [15] = NCI Yeast Anticancer Drug Screen. Data for the mlh1 rad18 strain (AID 175); conditions: S. cerevisiae mlh1 rad18 strain growth inhibition, stronger effect = higher value
# Outline: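 Test agents were incubated with a yeast strain of defined genotype (DNA damage repair defect). Inhibition of growth was derived by comparison with vehicle-exposed cultures.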
# [16] = NCI Yeast Anticancer Drug Screen. Data for the rad18 strain (AID 177); conditions: S. cerevisiae rad18 mutant growth inhibition, stronger effect = higher value
# Outline: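 A genetically defined yeast mutant impaired in DNA damage repair was treated with test compounds, then its growth was measured against cultures receiving vehicle alone.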
# [17] = at 5.0 µM (retest, dose inferred, filed as 0.5)
# [18] = at 50.0 µM (retest, dose inferred, filed as 5.0)
smiles,measurement,setting,value
Nc1nc2ccc(NCc3ccc(C(=O)NC(CCC(=O)O)C(=O)O)cc3)cc2c(=O)[nH]1 (stereo not drawn),growth inhibition,[1]; at 1.2 µM,-15%
same,growth inhibition,[1]; at 3.7 µM,-35%
same,growth inhibition,[1]; at 11.0 µM,-21%
same,growth inhibition,[1]; at 33.0 µM,32%
same,growth inhibition,[1]; at 100.0 µM,74% (active)
same,growth inhibition,[2]; at 1.2 µM,-6%
same,growth inhibition,[2]; at 3.7 µM,-17%
same,growth inhibition,[2]; at 11.0 µM,-19%
same,growth inhibition,[2]; at 33.0 µM,3%
same,growth inhibition,[2]; at 100.0 µM,55%
same,growth inhibition,[3]; at 1.2 µM,7%
same,growth inhibition,[3]; at 3.7 µM,-24%
same,growth inhibition,[3]; at 11.0 µM,-9%
same,growth inhibition,[3]; at 33.0 µM,-18%
same,growth inhibition,[3]; at 100.0 µM,5%
same,growth inhibition,[4]; at 1.2 µM,-14%
same,growth inhibition,[4]; at 3.7 µM,-14%
same,growth inhibition,[4]; at 11.0 µM,-24%
same,growth inhibition,[4]; at 33.0 µM,0%
same,growth inhibition,[4]; at 100.0 µM,26%
same,growth inhibition,[5]; at 1.2 µM,7%
same,growth inhibition,[5]; at 3.7 µM,-19%
same,growth inhibition,[5]; [17],3%
same,growth inhibition,[5]; at 11.0 µM,9%
same,growth inhibition,[5]; at 33.0 µM,23%
same,growth inhibition,[5]; [18],18%
same,growth inhibition,[5]; at 50.0 µM,22.1%
same,growth inhibition,[5]; at 100.0 µM,77% (active)
same,growth inhibition,[6]; at 1.2 µM,-4%
same,growth inhibition,[6]; at 3.7 µM,1%
same,growth inhibition,[6]; [17],-3%
same,growth inhibition,[6]; at 11.0 µM,8%
same,growth inhibition,[6]; at 33.0 µM,92% (active)
same,growth inhibition,[6]; [18],81% (active)
same,growth inhibition,[6]; at 50.0 µM,75.3% (active)
same,growth inhibition,[6]; at 100.0 µM,97% (active)
same,growth inhibition,[7]; at 1.2 µM,-20%
same,growth inhibition,[7]; at 3.7 µM,-19%
same,growth inhibition,[7]; at 11.0 µM,-31%
same,growth inhibition,[7]; at 33.0 µM,-5%
same,growth inhibition,[7]; at 100.0 µM,55%
same,growth inhibition,[8]; [17],21%
same,growth inhibition,[8]; [18],18%
same,growth inhibition,[8]; at 50.0 µM,25%
same,growth inhibition,[9]; at 1.2 µM,10%
same,growth inhibition,[9]; at 3.7 µM,7%
same,growth inhibition,[9]; at 11.0 µM,-5%
same,growth inhibition,[9]; at 33.0 µM,2%
same,growth inhibition,[9]; at 100.0 µM,6%
same,growth inhibition,[10]; [17],25%
same,growth inhibition,[10]; [18],25%
same,growth inhibition,[10]; at 50.0 µM,8.85%
same,growth inhibition,[11]; at 1.2 µM,-7%
same,growth inhibition,[11]; at 3.7 µM,6%
same,growth inhibition,[11]; [17],12%
same,growth inhibition,[11]; at 11.0 µM,-4%
same,growth inhibition,[11]; at 33.0 µM,6%
same,growth inhibition,[11]; [18],-24%
same,growth inhibition,[11]; at 50.0 µM,30.9%
same,growth inhibition,[11]; at 100.0 µM,76% (active)
same,growth inhibition,[12]; at 1.2 µM,-24%
same,growth inhibition,[12]; at 3.7 µM,-23%
same,growth inhibition,[12]; at 11.0 µM,-22%
same,growth inhibition,[12]; at 33.0 µM,-26%
same,growth inhibition,[12]; at 100.0 µM,-17%
same,growth inhibition,[13]; at 1.2 µM,-5%
same,growth inhibition,[13]; at 3.7 µM,2%
same,growth inhibition,[13]; at 11.0 µM,0%
same,growth inhibition,[13]; at 33.0 µM,11%
same,growth inhibition,[13]; at 100.0 µM,39%
same,growth inhibition,[14]; at 1.2 µM,-3%
same,growth inhibition,[14]; at 3.7 µM,9%
same,growth inhibition,[14]; at 11.0 µM,6%
same,growth inhibition,[14]; at 33.0 µM,6%
same,growth inhibition,[14]; at 100.0 µM,51%
same,growth inhibition,[15]; [17],6%
same,growth inhibition,[15]; [18],2%
same,growth inhibition,[15]; at 50.0 µM,59.4%
same,growth inhibition,[16]; at 1.2 µM,-11%
same,growth inhibition,[16]; at 3.7 µM,1%
same,growth inhibition,[16]; at 11.0 µM,-12%
same,growth inhibition,[16]; at 33.0 µM,5%
same,growth inhibition,[16]; at 100.0 µM,63%
